Source: PubChem BioAssay (National Center for Advancing Translational Sciences (NCATS))
SARS PLpro yeast-1 = qHTS of Yeast-based Assay for SARS-CoV PLP; S. cerevisiae expressing SARS-CoV PLpro, growth rescue; Potency, µM (series often up to 32.9 µM), without a hit: at the top dose activity, positive = growth rescue, most hits filed as activators; actives 0.19% (n = 330,000); AID 485353, 2010; calls by dose curve; further: potency means the concentration at half of the fitted maximal effect; 0% is about no effect; nearly all actives have a fitted effect of over 55% in size
NS1 inh = qHTS Assay for Inhibitors of Influenza NS1 Protein Function; Potency, µM (series often up to 46.1 µM), for inactives: top-dose activity, positive = more growth; AID 2326, 2010; actives 0.4% (n = 270,000); calls by dose curve; further: potency means the concentration at half of the fitted maximal effect; actives are rising curves; nearly all actives have a fitted effect of over 50% in size
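OD600 was taken as the measure of yeast growth restored by compound in an NS1-expressing S. cerevisiae strain. Cells had been washed out of glucose medium and diluted 1:100 into galactose -URA medium, pH 6.0.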
AmpC inh detg = qHTS Inhibitors of AmpC Beta-Lactamase (assay with detergent) | P00811 | AmpC hydrolysis of nitrocefin, absorbance 480 nm, 0.01% Triton | Potency, µM (doses to about 114 µM), without a hit: top-dose activity change, negative = inhibition, hits mostly inhibitors | actives 0.041% (n = 370,000);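 further: potency means the concentration at half of the fitted maximal effect; 0% = no-compound wells and -100% = no-enzyme wells; nearly all actives have a fitted effect of over 25% in size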
Target sequence (P00811 whole entry, looked up): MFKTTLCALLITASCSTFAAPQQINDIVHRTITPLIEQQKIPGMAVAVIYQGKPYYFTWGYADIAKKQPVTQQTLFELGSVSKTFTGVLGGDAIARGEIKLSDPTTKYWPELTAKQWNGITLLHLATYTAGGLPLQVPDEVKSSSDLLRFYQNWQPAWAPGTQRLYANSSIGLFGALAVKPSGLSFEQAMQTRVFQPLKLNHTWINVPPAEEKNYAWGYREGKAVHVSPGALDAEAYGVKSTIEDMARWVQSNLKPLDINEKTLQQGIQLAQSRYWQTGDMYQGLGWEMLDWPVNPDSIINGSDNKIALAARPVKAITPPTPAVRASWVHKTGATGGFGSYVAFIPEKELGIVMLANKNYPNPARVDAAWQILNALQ
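20 mM phosphate pH 7.0 + 0.01% (detergent screen) or 0.0001% Triton X-100; 5.3 nM AmpC reagent; cpd preinc 15 min RT; nitrocefin (800 uM stock) to start; A480 q20 s × 4 min; Activity was normalised to no-enzyme and no-compound control wells.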
Giardia FBPA inh = qHTS Assay for Inhibitors of Fructose-1,6-bisphosphate Aldolase from Giardia Lamblia; A8B2U2; purified Giardia FBPA; Potency, µM (series often up to 59.6 µM), for the others: at the highest dose activity, negative = inhibition, hits mostly inhibitors; actives 0.71% (n = 290,000); AID 2451, 2010; further: potency means the concentration at half of the fitted maximal effect; on the % scale 0 is the no-effect control and ±100 the full control effect; nearly all actives have a fitted effect of over 55% in size
Target sequence (A8B2U2 whole entry, looked up): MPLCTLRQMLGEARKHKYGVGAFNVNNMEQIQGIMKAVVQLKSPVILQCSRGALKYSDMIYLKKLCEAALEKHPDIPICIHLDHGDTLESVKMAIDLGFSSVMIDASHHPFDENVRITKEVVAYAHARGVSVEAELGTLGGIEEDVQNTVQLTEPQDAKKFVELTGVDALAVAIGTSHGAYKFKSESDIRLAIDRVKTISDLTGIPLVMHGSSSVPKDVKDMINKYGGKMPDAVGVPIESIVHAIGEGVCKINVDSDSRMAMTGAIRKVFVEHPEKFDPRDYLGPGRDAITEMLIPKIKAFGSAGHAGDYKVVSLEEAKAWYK
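40 nM FBPA preincubated 10 min at RT with compound (up to 57.5 uM final), then substrate plus GAPDH/TPI/NAD/arsenate coupling and diaphorase/resazurin added. Fluorescence read after 20 min at RT, 525/598 nm.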
AmpC no deterg = qHTS Inhibitors of AmpC Beta-Lactamase (assay without detergent) | P00811 | AmpC nitrocefin hydrolysis, absorbance 480 nm, 0.0001% Triton | Potency, µM (top dose mostly 57.1 µM), without a hit: at the highest dose activity change, negative = inhibition, most hits filed as inhibitors | actives 0.52% (n = 330,000);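 further: potency means the concentration at half of the fitted maximal effect; plate controls were no compound for no effect and no enzyme for full effect; nearly all actives have a fitted effect of over 20% in size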
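20 mM phosphate pH 7.0 + 0.01% (detergent screen) or 0.0001% Triton X-100; 5.3 nM AmpC reagent; cpd preinc 15 min RT; nitrocefin (800 uM stock) to start; A480 q20 s × 4 min; Activity was normalised to no-enzyme and no-compound control wells.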
SARS PLpro yeast-2 = qHTS of Yeast-based Assay for SARS-CoV PLP: Hit Validation. shares compounds with SARS PLpro yeast-1. yeast expressing SARS-CoV PLpro, growth phenotype rescue. calls only. actives 19% (n = 1,000). AID 652038, 2013; call rule not given here
* marks the source's active call; other numbers are inactive results. Rows were chosen to be rich in hits. Some 1.4% of all compounds tested hit in one or more screens of this group. Unless noted, the call rests on the fitted dose curve; in most records, active means well fitted curve in the direction sought with a large enough effect; inconclusive means small, poorly fitted or top-dose-only effect, or another doubt; inactive means no such curve, though single readings can be large; an effect the other way counts as inactive or inconclusive.

Results for O=C(Cc1cccs1)NCc1cccc(Br)c1 ?
SARS PLpro yeast-1: -4%; NS1 inh: 1%; AmpC inh detg: 3%; Giardia FBPA inh: inconclusive; AmpC no deterg: -16%

How did CC(C)(C)NCC(O)Cn1cc(C=O)c2ccccc21 (stereo not given) do in these assays?
SARS PLpro yeast-1: 0%; AmpC inh detg: -1%; Giardia FBPA inh: 5%; AmpC no deterg: -15%

How did COc1ccc(C(=O)CC(=O)C(=O)NCCc2cccc(C)c2)cc1 do in these assays?
SARS PLpro yeast-1: 20µM*; NS1 inh: 8%; AmpC inh detg: 2%; Giardia FBPA inh: -25%; AmpC no deterg: -30%; SARS PLpro yeast-2: active

What do the screens show for `CCCNC(=S)NCc1ccc(Cl)cc1`?
SARS PLpro yeast-1: inconclusive; NS1 inh: -6%; AmpC inh detg: inconclusive; Giardia FBPA inh: 7%; AmpC no deterg: -22%; SARS PLpro yeast-2: inactive

Results for Cc1nn(C)c(C)c1/C=C1/CC2C3CC=C4CC(O)CCC4(C)C3CCC2(C)C1=O (stereo not given) ?
SARS PLpro yeast-1: 13µM*; NS1 inh: -15%; AmpC inh detg: 1%; Giardia FBPA inh: 20%; AmpC no deterg: 28%; SARS PLpro yeast-2: inactive

How did COc1ccccc1NC(=O)CSc1ccc(-c2ccc(-n3cccn3)cc2)nn1 do in these assays?
SARS PLpro yeast-1: -3%; AmpC inh detg: 3%; AmpC no deterg: -25%

How did CC(C)(C)NC(=S)NCCc1ccccc1 do in these assays?
SARS PLpro yeast-1: 34%; NS1 inh: -21%; AmpC inh detg: -7%; Giardia FBPA inh: 0%; AmpC no deterg: -15%

Results for CCCCCC#CCN1CCN(C23CC4CC(CC(C4)C2)C3)CC1 ?
SARS PLpro yeast-1: -8%; AmpC inh detg: 8%; AmpC no deterg: -11%

Results for Cc1[nH]c(=S)sc1Cc1ccc(Cl)c(Cl)c1 ?
SARS PLpro yeast-1: inconclusive; NS1 inh: 11%; AmpC inh detg: 1%; Giardia FBPA inh: 9%; AmpC no deterg: -20%; SARS PLpro yeast-2: active

How did COc1ccc(-c2c/c(=N\c3nc(-c4ccccc4)c(C)s3)c3ccccc3o2)cc1O do in these assays?
SARS PLpro yeast-1: inconclusive; NS1 inh: -8%; AmpC inh detg: -6%; Giardia FBPA inh: -2%; AmpC no deterg: inconclusive; SARS PLpro yeast-2: active

Results for COc1ccc(CNC(=O)c2ccc(S(=O)(=O)N3CCCC3)cc2)cc1OC ?
SARS PLpro yeast-1: inconclusive; NS1 inh: 0%; AmpC inh detg: -13%; Giardia FBPA inh: 2%; AmpC no deterg: 7%; SARS PLpro yeast-2: inactive

How did COC(=O)Cc1[nH]n(-c2ccccc2)c(=O)c1C(C)=Nc1ccccc1 do in these assays?
SARS PLpro yeast-1: -1%; AmpC inh detg: 3%; Giardia FBPA inh: -18%; AmpC no deterg: -8%

What do the screens show for `COC/C=C/C1=CC2=CC(=O)C(C)(OC(=O)c3cnc4ccccc4n3)C(=O)C2=CN1CCCOC(C)C` (stereo not given)?
SARS PLpro yeast-1: -1%; NS1 inh: 3%; AmpC inh detg: 1%; Giardia FBPA inh: inconclusive; AmpC no deterg: 164%

What do the screens show for `O=c1c2ccccc2ncn1CCCSc1ccc(Cl)cc1`?
SARS PLpro yeast-1: -6%; NS1 inh: -88%; AmpC inh detg: -9%; Giardia FBPA inh: 2%; AmpC no deterg: -6%

Results for Cc1ccc(C2CC2C(=O)NNC(=S)Nc2cccc(C)c2)cc1 (stereo not given) ?
SARS PLpro yeast-1: 10µM*; NS1 inh: -25%; AmpC inh detg: -3%; Giardia FBPA inh: -5%; AmpC no deterg: -29%; SARS PLpro yeast-2: inactive

What do the screens show for `COc1ccccc1N1CCN(C(=O)C2CCCN(S(=O)(=O)c3ccc4c(c3)oc(=O)n4C)C2)CC1` (stereo not given)?
SARS PLpro yeast-1: -3%; NS1 inh: -10%; AmpC inh detg: 1%; Giardia FBPA inh: 1%; AmpC no deterg: 199%

How did O=C(NC1CCC(O)CC1)c1ccc(Br)o1 (stereo not given) do in these assays?
SARS PLpro yeast-1: 4.5µM*; AmpC no deterg: -12%; SARS PLpro yeast-2: inactive

Results for CN1CCN(CC(=O)Nc2nc3ccccc3s2)CC1 ?
SARS PLpro yeast-1: -3%; NS1 inh: 18%; AmpC inh detg: -12%; Giardia FBPA inh: inconclusive; AmpC no deterg: -14%

How did COCCNC(=O)CCCCCn1c(=S)[nH]c2ccccc2c1=O do in these assays?
SARS PLpro yeast-1: 29%; NS1 inh: 9%; AmpC inh detg: -11%; Giardia FBPA inh: -8%; AmpC no deterg: -23%

Results for C/C(=N\NC(=O)C1CC1)c1ccc(Cl)cc1 ?
SARS PLpro yeast-1: 21%; NS1 inh: 2%; AmpC inh detg: 0%; Giardia FBPA inh: 2%; AmpC no deterg: -19%

How did O=C(Nc1ccccc1C(=O)N1CCNCC1)c1ccco1 do in these assays?
SARS PLpro yeast-1: -12%; NS1 inh: 9%; AmpC inh detg: -10%; Giardia FBPA inh: 5%; AmpC no deterg: -6%

What do the screens show for `COc1cccc(C(=O)CSc2nnc(-c3cc(OC)c(OC)c(OC)c3)o2)c1`?
SARS PLpro yeast-1: inconclusive; NS1 inh: 1%; AmpC inh detg: inconclusive; Giardia FBPA inh: -1%; AmpC no deterg: 144%; SARS PLpro yeast-2: inconclusive

How did O=C(Nc1cc([N+](=O)[O-])ccc1Cl)c1ccc2c(c1)OCO2 do in these assays?
SARS PLpro yeast-1: -2%; NS1 inh: 3%; AmpC inh detg: 3%; Giardia FBPA inh: 3%; AmpC no deterg: -12%

Results for CCCCCC(=O)NNC(=S)NC(=O)c1cccc([N+](=O)[O-])c1 ?
SARS PLpro yeast-1: 11µM*; NS1 inh: -9%; AmpC inh detg: -6%; Giardia FBPA inh: inconclusive; AmpC no deterg: -5%; SARS PLpro yeast-2: inactive

Results for N#C/C(=C\C=C\c1ccccc1[N+](=O)[O-])C(=O)NC1CCCCC1 ?
SARS PLpro yeast-1: inconclusive; AmpC inh detg: -4%; Giardia FBPA inh: -9%; AmpC no deterg: -34%; SARS PLpro yeast-2: inactive

How did C/C(CC(=O)NC1CCCCCC1)=N\NC(=O)c1cnccn1 do in these assays?
SARS PLpro yeast-1: 3.5µM*; NS1 inh: -6%; AmpC inh detg: -15%; Giardia FBPA inh: -1%; AmpC no deterg: -21%; SARS PLpro yeast-2: inactive

How did CCCCN(C(=O)CSc1nnc(-c2ccccc2)o1)c1c(N)n(CCC)c(=O)[nH]c1=O do in these assays?
SARS PLpro yeast-1: -2%; AmpC inh detg: -6%; AmpC no deterg: -6%
